Assay results from PubChem BioAssay (Tox21).
Inconclusive results are not listed. Entries that show only a call come without a potency. Active and inactive are the calls of the source. Unless noted, the call rests on the fitted dose curve; in most records, active means well fitted curve in the direction sought with a large enough effect in the repeat runs; inconclusive means weak or mixed curves; inactive means no such curve, though single readings can be large; an effect the other way counts as inactive or inconclusive.

Assays:
[1] = qHTS assay for small molecule agonists of the p53 signaling pathway (AID 651631; calls by dose curve; further: nearly all actives have a fitted effect of over 15% in size)
How it was run: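 We treat p53RE-bla HCT-116 cells with compounds for 16 h at 37 °C, add LiveBLAzer B/G FRET substrate for 2 h at room temperature, and measure fluorescence intensity.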

[2] = qHTS assay for small molecules that induce genotoxicity in human embryonic kidney cells expressing luciferase-tagged ATAD5 - cell viability (AID 651634; calls by dose curve; further: nearly all actives have a fitted effect of over 25% in size)
How it was run: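 Viability read: CellTiter-Fluor fluorescence, 30 min at 37C. Cells: HEK293T, luciferase-tagged ATAD5. Exposure: 15.5 hr, 37C, 5% CO2, compound or DMSO vehicle.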

[3] = qHTS assay to test for compound auto fluorescence at 460 nm (blue) in HEK293 cell free culture (AID 720681)
How it was run: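 Blue fluorescence (Ex 405/Em 460 nm, triamterene-equivalent) was read immediately after pin transfer of compound or DMSO into medium (DMEM, 10% FBS) without cells.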

[4] = qHTS assay to identify small molecule antagonists of the androgen receptor (AR) signaling pathway using the MDA cell line - cell viability counter screen (AID 743041; further: nearly all actives have a fitted effect of over 45% in size)
How it was run: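 Cells were plated at 3,000 per well and left 5 h. Compounds in DMSO were then pinned in, followed by R1881. After 16 h at 37C, CellTiter-Fluor fluorescence gave viability.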

[5] = qHTS assay to identify small molecule antagonists of the thyroid receptor (TR) signaling pathway (AID 743065); further: series mostly up to about 70 µM; nearly all actives have a fitted effect of over 55% in size
How it was run: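 Antagonism measured as loss of luciferase signal in GH3 cells stably carrying a TRE-luciferase reporter, co-treated with compound and T3 (1 nM final) for 23.5 h at 37 C. Viability was read in the same well by CellTiter-Fluor.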

[6] = qHTS assay to identify small molecule antagonists of the estrogen receptor alpha (ER-alpha) signaling pathway using the BG1 cell line - cell viability counter screen (AID 743081);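 further: compound given together with 17beta-estradiol as the ER stimulus; series mostly up to about 70 µM; nearly all actives have a fitted effect of over 45% in size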
[7] = qHTS assay to identify aromatase inhibitors - cell viability counter screen (AID 743084);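 further: cells stimulated with testosterone during compound exposure; nearly all actives have a fitted effect of over 55% in size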
[8] = qHTS assay to identify small molecule that activate the aryl hydrocarbon receptor (AhR) signaling pathway - cell viability counter screen (AID 743086);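 further: HepG2 liver cells carrying the AhR DRE luciferase reporter; series mostly up to about 70 µM; nearly all actives have a fitted effect of over 45% in size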
How it was run: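 Cytotoxicity counter screen: CellTiter-Fluor signal (30 min, 37 C) in 4000 HepG2 cells/well carrying the DRE-luciferase reporter, following 24 h compound exposure at 37 C.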

[9] = qHTS assay to test for compound auto fluorescence at 590 nm (red) in HEK293 cell free culture (AID 720683)
How it was run: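 Red-channel autofluorescence of compounds in culture medium (DMEM, 10% FBS), no cells, measured at 540/590 nm. Rose Bengal sodium is the reference fluorophore for equivalence.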

[10] = qHTS assay for identifying genotoxic compounds that show differential cytotoxicity against isogenic chicken DT40 cell lines with known DNA damage response pathways - wild type cell line (AID 743012); further: nearly all actives have a fitted effect of over 60% in size; further: potency means the concentration at half of the fitted maximal effect
How it was run: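 First, wild type DT40 cells were plated at 300 per well and equilibrated about 0.5 h at 37 C/5% CO2. Next, compounds in DMSO were added and exposure lasted 40 h. Finally, CellTiter-Glo was added for 30 min at room temperature and luminescence recorded.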

[11] = qHTS assay to identify small molecule antagonists of the estrogen related receptor signaling pathway with the pleiotropic PPARgamma coactivator (PGC) from Tox21 10K library (AID 1224841; call rule not given here; further: series mostly up to about 92 µM; actives are mostly falling curves and most rising ones were filed inactive; nearly all actives have a fitted effect of over 50% in size)
How it was run: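 qHTS antagonist format: PGC/ERR cells, 2k/well, compound in DMSO by pin transfer after 6 h attachment, 18 h treatment at 37 C, One-Glo luminescence read at 30 min.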

[12] = qHTS assay to identify small molecule antagonists of the estrogen related receptor (ERR) signaling pathway from Tox21 library (AID 1224848); further: nearly all actives have a fitted effect of over 50% in size
How it was run: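 Antagonist-mode screen of the Tox21 10K library in an NTP-provided ERR reporter cell line; 18 h compound exposure at 37 C, luminescence measured with ONE-Glo.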

SMILES: O=P(O)(O)C(Cl)(Cl)P(=O)(O)O
- Potency [1]: inactive
- Potency [2]: inactive
- Potency [3]: inactive
- Potency [4]: inactive
- Potency [5]: inactive
- Potency [6]: inactive
- Potency [7]: inactive
- Potency [8]: inactive

SMILES: CCCCCN(C)CCC(O)(P(=O)(O)O)P(=O)(O)O
- Potency [1]: inactive
- Potency [2]: inactive
- outcome [9]: inactive
- Potency [10]: inactive
- Potency [4]: inactive
- Potency [5]: inactive
- Potency [6]: inactive
- Potency [7]: inactive
- Potency [8]: inactive

SMILES: CCCCc1ccc(C(=O)O)nc1
- Potency [1]: inactive
- Potency [2]: inactive
- Potency [3]: inactive
- outcome [9]: inactive
- Potency [4]: inactive
- Potency [5]: inactive
- Potency [6]: inactive
- Potency [7]: inactive
- Potency [8]: inactive

SMILES: CCn1cc(C(=O)O)c(=O)c2ccc(C)nc21
- Potency [11]: inactive
- Potency [12]: inactive

SMILES: CC(N)C(=O)OC(C)(C)Cc1ccc(Cl)cc1 (stereo unspecified)
- Potency [11]: inactive
- Potency [12]: inactive

SMILES: C[C@]12N[C@H](Cc3ccccc31)c1ccccc12
- Potency [1]: inactive
- Potency [2]: inactive
- Potency [3]: inactive
- outcome [9]: inactive
- Potency [4]: inactive
- Potency [6]: inactive
- Potency [7]: inactive
- Potency [8]: inactive

SMILES: CC(C)NC(C)Cc1ccc(I)cc1 (stereo unspecified)
- Potency [1]: inactive
- Potency [2]: inactive
- Potency [3]: inactive
- Potency [10]: 26.6 µM (active)
- Potency [4]: inactive
- Potency [6]: inactive
- Potency [7]: inactive
- Potency [8]: inactive
